Activity calls are given as the source filed them.

Assay [1] in a line: small molecules captured by biotinylated probe aFSTL3 – biochemical, small-molecule microarray, fluorescence 635/667, stem cell growth factor project, primary screen (AID 1064).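 Also: measures binding of the biotinylated anti-FSTL3 antibody to printed compounds.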 The note with it: higher = more signal.
The nature of assay [2]: binders from COS7 lysate, DM2A8 probe, primary screen, torsin A project, cell lysate, small-molecule microarray, fluorescence 635/667 (AID 1065). The note with it: higher = more signal, COS7 lysate expressing mutant human TOR1A.
A short description of assay [3]: small molecules captured by biotinylated probe aFGF2 – biochemical, small-molecule microarray, fluorescence 635/667, stem cell growth factor project, primary screen (AID 1067).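 Also: measures binding of biotinylated aFGF2 protein to printed compounds on slides; z-score merges feature fluorescence and signal-to-noise across triplicate slides.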 The conditions noted are these: higher = more signal.
Assay [4] can be described thus: small molecules captured by biotinylated probe aFGF10 – biochemical, small-molecule microarray, fluorescence 635/667, stem cell growth factor project, primary screen (AID 1071).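 Also: score merges 667 nm spot intensity and signal to noise from triplicate slides.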 The note with it: higher = more signal.
The target of assay [5] is Neurogenic locus notch homolog protein 2 (Homo sapiens) (UniProt Q04721). In words: small molecules binding Notch2 protein – biochemical, small-molecule microarray, 635 nm fluorescence, stem cell growth factors, primary screen (AID 1073). The note with it: higher = more signal.
Assay [6] addresses Pro-neuregulin-1, membrane-bound isoform (Homo sapiens) (UniProt Q02297). The assay can be described thus: small molecules binding neuregulin-1 protein – biochemical, small-molecule microarray, fluorescence 635/667, psychiatric disease protein project, primary screen (AID 1075).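 Also: score combines 667 nm spot fluorescence with signal to noise.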 The conditions noted are these: NRG1 binding, 635 nm fluorescence, higher = more signal.
Assay [7] relates to Neuregulin-1 EGF-like domain. In words: small molecules binding NRG1 EGF domain – biochemical, small-molecule microarray, 635 nm fluorescence, primary screen (AID 1081).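 Also: binding of the protein to compounds printed on small-molecule microarray slides.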 The note with it: higher = more signal.
Assay [8] can be described thus: FRG1 expression reporter modulators in myotubes – cell-based, C2C12 myotubes, firefly/Renilla luciferase, luminescence, FRG1 inhibition for FSHD, primary screen (AID 1084). The note with it: FRG1 promoter luciferase, higher = more signal, called active from +8 up or from −8 down.
Assay [9] can be described thus: small molecules captured by biotinylated probe aFST – biochemical, small-molecule microarray, fluorescence 635/667, stem cell growth factor project, primary screen (AID 1086).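 Also: score merges 667 nm fluorescence with signal-to-noise of each printed compound spot.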 The note with it: higher = more signal.
Assay [10] is described as follows: binders of probe aHhip on microarray, primary screen, stem cell growth factor project, biochemical, small-molecule microarray, fluorescence 635/667 (AID 1087).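 Also: score merges spot fluorescence at 667nm with spot signal to noise ratio.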 The conditions noted are these: higher = more signal.
The test system of assay [11] is PRMT1 (protein arginine N-methyltransferase 1). The assay can be described thus: small molecules binding arginine methyltransferase PRMT1 – biochemical, small-molecule microarray, 635 nm fluorescence, primary screen (AID 1088).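 Also: binding of Prmt1 protein to compounds spotted on small-molecule microarray slides.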 The conditions noted are these: higher = more signal.
Assay [12] is described as follows: growth effects on S. cerevisiae YJM789 – YJM789 clinical isolate, OD600, 24 h, basal, primary screen (AID 1089).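 Also: growth of clinical yeast isolate S. cerevisiae YJM 789 seeded 1000 cells per well; test concentration not given here.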 The conditions noted are these: higher = more signal, called active from +8 up or from −8 down.
Assay [13] can be described thus: S. pombe growth modifiers, basal conditions – strain 972, OD600, 24 h, no modulator, primary screen (AID 1090).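 Also: basal condition with compound alone and no growth modifier present; test concentration not given here.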 The note with it: S. pombe 972 growth, higher = more signal, called active from +8 up or from −8 down.
Assay [14] can be described thus: budding yeast growth modifiers under rapamycin – strain BY4716, OD600, 96 h, primary screen (AID 1091). Also: test concentration not given here. The note with it: S. cerevisiae BY4716 + rapamycin, higher = more signal, called active from +8 up or from −8 down.
The target in assay [15] is Torsin-1A-interacting protein 2 (Homo sapiens) (UniProt Q8NFQ8). The assay can be described thus: small molecules binding lysate-expressed LULL1 – cell lysate, human LULL1 lysate, 635/667 nm fluorescence, primary screen (AID 1092).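 Also: probe is lysate of COS7 cells overexpressing human LULL1; score merges per-feature 667 nm fluorescence with signal-to-noise.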 The note with it: small-molecule microarray, hLULL1 lysate binding, 635 nm fluorescence; higher = more signal.
The nature of assay [16]: optical density change of DRC41 E. coli – strain DRC41, OD650, 24 h, E. coli filamentation project, primary screen (AID 1093).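 Also: MC1000 strain lacking acrAB efflux and sulA so SOS filamentation is blocked; test concentration not given here.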 The note with it: E. coli DRC41 growth, higher = more signal, called active from +8 up or from −8 down.
Assay [17] is described as follows: probe aLefty2 binding to arrayed compounds – biochemical, biotinylated probe, 635/667 nm fluorescence, primary screen (AID 1094).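 Also: score merges spot fluorescence near 667 nm with spot signal-to-noise ratio.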 The note with it: small-molecule microarray, higher = more signal.
For assay [18], the system named is Noggin (protein binding on small-molecule microarray). The assay can be described thus: small molecules binding Noggin protein – biochemical, 635/667 nm fluorescence, primary screen (AID 1095).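 Also: score merges 667 nm feature fluorescence with signal to noise over triplicate slides.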 The note with it: 635 nm fluorescence, higher = more signal.
Assay [19] concerns the target Neurogenic locus notch homolog protein 3 (Homo sapiens) (UniProt Q9UM47). In words: small molecules binding NOTCH3 protein – biochemical, 635/667 nm fluorescence, primary screen (AID 1096). The note with it: small-molecule microarray, 635 nm fluorescence, higher = more signal.
A short description of assay [20]: probe aEGFR binding to arrayed compounds – biochemical, biotinylated probe, 635/667 nm fluorescence, primary screen (AID 1097).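 Also: probe is a biotinylated anti-EGFR antibody binding compounds printed on slides; score combines fluorescence near 667 nm and signal to noise of each spot.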 The note with it: small-molecule microarray, higher = more signal.

Chain of Neurogenic locus notch homolog protein 3 (Homo sapiens) (Q9UM47 whole entry, looked up): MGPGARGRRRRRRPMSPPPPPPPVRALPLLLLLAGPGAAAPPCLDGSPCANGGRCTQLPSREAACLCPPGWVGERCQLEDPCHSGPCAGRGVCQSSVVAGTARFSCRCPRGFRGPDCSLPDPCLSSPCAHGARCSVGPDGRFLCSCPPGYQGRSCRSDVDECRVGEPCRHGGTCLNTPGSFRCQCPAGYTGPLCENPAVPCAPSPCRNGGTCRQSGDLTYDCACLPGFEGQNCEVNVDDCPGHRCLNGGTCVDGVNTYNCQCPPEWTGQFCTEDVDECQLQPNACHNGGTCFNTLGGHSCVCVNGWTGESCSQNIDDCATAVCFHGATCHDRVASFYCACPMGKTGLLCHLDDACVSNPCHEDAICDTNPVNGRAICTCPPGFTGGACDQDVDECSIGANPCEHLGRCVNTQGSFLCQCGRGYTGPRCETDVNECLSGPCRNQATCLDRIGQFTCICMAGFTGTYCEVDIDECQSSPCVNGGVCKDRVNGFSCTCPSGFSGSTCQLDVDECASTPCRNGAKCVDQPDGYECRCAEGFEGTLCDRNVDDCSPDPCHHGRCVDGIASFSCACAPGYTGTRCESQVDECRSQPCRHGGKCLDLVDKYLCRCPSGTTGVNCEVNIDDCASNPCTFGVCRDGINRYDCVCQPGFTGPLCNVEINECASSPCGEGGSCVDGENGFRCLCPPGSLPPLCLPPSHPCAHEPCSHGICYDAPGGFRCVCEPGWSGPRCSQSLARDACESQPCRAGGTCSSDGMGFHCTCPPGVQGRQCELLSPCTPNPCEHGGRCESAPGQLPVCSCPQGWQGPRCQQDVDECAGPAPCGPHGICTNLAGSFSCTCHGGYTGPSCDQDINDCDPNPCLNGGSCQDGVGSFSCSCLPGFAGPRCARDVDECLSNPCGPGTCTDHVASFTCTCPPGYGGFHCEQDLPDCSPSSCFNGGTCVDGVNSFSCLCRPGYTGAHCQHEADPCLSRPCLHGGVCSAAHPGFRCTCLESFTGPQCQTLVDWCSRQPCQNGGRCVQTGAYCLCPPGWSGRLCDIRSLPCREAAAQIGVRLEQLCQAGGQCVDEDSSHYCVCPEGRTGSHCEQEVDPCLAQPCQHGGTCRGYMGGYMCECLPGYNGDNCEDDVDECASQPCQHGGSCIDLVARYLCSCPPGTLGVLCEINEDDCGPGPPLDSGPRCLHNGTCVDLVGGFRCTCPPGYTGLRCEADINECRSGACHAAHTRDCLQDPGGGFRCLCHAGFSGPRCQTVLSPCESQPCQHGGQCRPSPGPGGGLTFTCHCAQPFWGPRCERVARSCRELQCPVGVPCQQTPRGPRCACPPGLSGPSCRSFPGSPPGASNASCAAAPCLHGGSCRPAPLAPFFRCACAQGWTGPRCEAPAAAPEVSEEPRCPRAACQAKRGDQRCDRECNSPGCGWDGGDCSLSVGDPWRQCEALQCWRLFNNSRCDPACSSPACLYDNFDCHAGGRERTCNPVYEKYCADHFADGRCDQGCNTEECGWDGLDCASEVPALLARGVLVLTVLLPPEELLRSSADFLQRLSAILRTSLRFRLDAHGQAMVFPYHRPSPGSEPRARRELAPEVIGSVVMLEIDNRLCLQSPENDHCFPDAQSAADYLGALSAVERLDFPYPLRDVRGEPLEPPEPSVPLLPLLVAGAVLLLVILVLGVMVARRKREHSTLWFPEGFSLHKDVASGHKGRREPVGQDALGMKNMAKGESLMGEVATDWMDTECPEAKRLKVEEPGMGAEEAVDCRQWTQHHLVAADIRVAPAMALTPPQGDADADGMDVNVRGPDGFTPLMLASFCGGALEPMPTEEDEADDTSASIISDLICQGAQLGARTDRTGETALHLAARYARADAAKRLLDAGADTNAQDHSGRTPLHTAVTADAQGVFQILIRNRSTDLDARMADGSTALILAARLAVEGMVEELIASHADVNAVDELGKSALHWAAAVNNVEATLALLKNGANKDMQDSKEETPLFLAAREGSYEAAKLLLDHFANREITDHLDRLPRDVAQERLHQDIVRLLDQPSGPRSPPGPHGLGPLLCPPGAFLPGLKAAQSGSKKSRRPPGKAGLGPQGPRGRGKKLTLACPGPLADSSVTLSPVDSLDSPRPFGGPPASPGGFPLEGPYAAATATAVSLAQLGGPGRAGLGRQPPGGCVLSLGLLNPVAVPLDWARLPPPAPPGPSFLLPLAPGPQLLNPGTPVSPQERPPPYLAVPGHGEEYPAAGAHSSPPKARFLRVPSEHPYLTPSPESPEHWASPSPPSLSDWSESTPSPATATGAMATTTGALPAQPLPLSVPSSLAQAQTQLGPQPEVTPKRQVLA
Chain of Pro-neuregulin-1, membrane-bound isoform (Homo sapiens) (Q02297 whole entry, looked up, the tested form may be a part, canonical isoform): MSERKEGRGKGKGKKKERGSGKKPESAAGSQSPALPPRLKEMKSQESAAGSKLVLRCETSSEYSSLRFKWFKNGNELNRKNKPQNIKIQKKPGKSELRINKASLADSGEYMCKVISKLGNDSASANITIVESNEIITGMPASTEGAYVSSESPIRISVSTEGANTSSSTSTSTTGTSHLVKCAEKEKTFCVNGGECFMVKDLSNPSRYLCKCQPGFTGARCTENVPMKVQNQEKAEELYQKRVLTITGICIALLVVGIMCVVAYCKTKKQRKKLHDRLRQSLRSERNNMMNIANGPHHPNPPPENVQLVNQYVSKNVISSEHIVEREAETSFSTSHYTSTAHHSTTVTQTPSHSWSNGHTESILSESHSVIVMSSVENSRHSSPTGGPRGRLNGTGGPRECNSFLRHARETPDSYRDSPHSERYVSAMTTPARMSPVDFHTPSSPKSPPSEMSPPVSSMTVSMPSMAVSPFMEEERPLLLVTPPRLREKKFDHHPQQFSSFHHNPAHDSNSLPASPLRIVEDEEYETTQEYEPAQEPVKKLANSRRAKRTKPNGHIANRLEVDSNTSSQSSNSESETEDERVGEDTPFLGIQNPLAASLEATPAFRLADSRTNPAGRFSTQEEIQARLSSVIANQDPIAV
Chain of Torsin-1A-interacting protein 2 (Homo sapiens) (Q8NFQ8 whole entry, looked up): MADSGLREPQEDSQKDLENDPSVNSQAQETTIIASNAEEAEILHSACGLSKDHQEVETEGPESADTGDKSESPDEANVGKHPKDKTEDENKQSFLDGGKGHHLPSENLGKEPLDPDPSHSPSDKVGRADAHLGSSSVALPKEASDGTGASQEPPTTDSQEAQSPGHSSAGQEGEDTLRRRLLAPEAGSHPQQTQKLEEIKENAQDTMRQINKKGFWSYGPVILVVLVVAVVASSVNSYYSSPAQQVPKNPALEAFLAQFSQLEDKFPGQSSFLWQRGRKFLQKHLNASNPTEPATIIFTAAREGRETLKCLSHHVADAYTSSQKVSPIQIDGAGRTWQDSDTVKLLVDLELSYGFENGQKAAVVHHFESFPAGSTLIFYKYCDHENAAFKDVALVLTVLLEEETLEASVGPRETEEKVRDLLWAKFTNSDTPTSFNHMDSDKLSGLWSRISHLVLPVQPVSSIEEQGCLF

On to `CCOC(=O)C[C@H]1[C@H](OC(=O)c2cc3ccccc3oc2=O)[C@@H](NC(=O)c2ccccc2)c2cc(OCCCO)ccc2N1C(=O)c1ccc2ccccc2n1`, for which the composite z-score in assay [1] was -0.408; in assay [2], -0.373; in [3], -0.0878; in assay [4], 0.8; in [5], 0.889; in assay [6], 0.0325. Besides, the composite z-score was 1.18 in assay [7]; 0.312 in [9]; -0.0346 in assay [10]; 0.258 in assay [11]; 0.852 in [15]; -0.193 in [17]. Further, the composite z-score in assay [18] is 0.918; in assay [19], 0.662; in [20], -0.0828. In addition, the z-score in assay [8] was -0.757 (inactive); in [12], 0.157 (inactive); in assay [13], -0.12 (inactive); in assay [14] it was 0.0284 (inactive); in assay [16], 0.368 (inactive).

Turning to `COc1ccc([Si](C)(C)[C@H]2[C@H](CCO)O[C@@]3(C(=O)N(Cc4ccc(N(C=O)c5ccccc5)cc4)c4ccccc43)[C@@H]2C)cc1`, the composite z-score is -0.151 in assay [1]; -0.177 in [2]; -0.0602 in assay [3]; 0.143 in [4]; -0.285 in [5]; 0.799 in assay [6]. Also, the composite z-score is 0.606 in assay [7]; -0.267 in assay [9]; -0.249 in [10]; 0.258 in assay [11]; 1.12 in assay [15]; -0.107 in assay [17]. The composite z-score in assay [18] was 0.0352; in assay [19], 0.033; in [20], -0.162. Further, the z-score in [8] was -4.11 (inactive); in assay [12] it was 1.09 (inactive); in [13], 0.302 (inactive); in assay [14], 25.2 (active); in assay [16] it was 0.759 (inactive).

For the molecule `[N-]=[N+]=NCc1ccccc1[C@@H]1OC(c2ccc(OCCCO)cc2)=N[C@]1(Cc1ccccc1)C(N)=O`, the composite z-score in assay [1] was 0.0286; in assay [2], -0.187; in assay [3] it was 0.0062; in assay [4], 0.98; in assay [5], 1.6; in [6], 1.99. Moreover, the composite z-score was 1.29 in assay [7]; 1.35 in [9]; -0.249 in [10]; 1.48 in assay [11]; 3.36 in [15]; 0.227 in [17]. The values for the composite z-score in assay [18], in assay [19] and in [20] were 0.683, 1.06 and 0.154, respectively. The z-score is 2.02 (inactive) in [8]; -0.368 (inactive) in assay [12]; -2.27 (inactive) in assay [13]; -0.784 (inactive) in [14]; 0.455 (inactive) in assay [16].

As for `CCCCCN1CC=CC23O[C@@H]4/C=C\CCC(C)OC(=O)C4[C@H]2C(=O)N(C(C)CO)[C@@H]3C1=O` (stereo not given in full), the composite z-score is -0.411 in [1]; -1.14 in assay [2]; -0.164 in assay [3]; -0.043 in [4]; -0.602 in assay [5]; 0.946 in assay [6]. Moreover, the composite z-score in [7] is 0.38; in assay [9], -0.258; in assay [10], -0.268; in assay [11] it was 1.09; in [15], 2.37; in assay [17], -0.238. Besides, the composite z-score is 0.0805 in assay [18], 0.385 in assay [19] and -0.168 in [20]. The z-score in assay [8] is -1.32 (inactive); in assay [12], 0.255 (inactive); in assay [13], 0.117 (inactive); in assay [14], -0.562 (inactive); in assay [16] it was 0.123 (inactive).

Take `CO[C@H]1O[C@H](CO)[C@@H](OC(=O)Nc2ccc(Oc3ccccc3)cc2)[C@H](OC(=O)Nc2ccc3c(c2)OCO3)[C@H]1OC(=O)Nc1ccc2c(c1)OCO2`: the composite z-score in [1] was 0.522; in assay [2] it was 1.24; in assay [3], 0.178; in assay [4], 1.21; in assay [5] it was 1.5; in [6] it was 1.69. In addition, the composite z-score worked out at 1.15 in assay [7]; 0.968 in [9]; 0.241 in assay [10]; 1.53 in [11]; 2.42 in assay [15]; 0.25 in assay [17]. Moreover, the composite z-score is 0.39 in [18], 1.02 in assay [19] and 0.166 in [20]. For the same molecule, the z-score is 5.22 (inactive) in assay [8]; 1.57 (inactive) in [12]; 1.02 (inactive) in [13]; 2.07 (inactive) in assay [14]; 2 (inactive) in [16].

These data come from PubChem BioAssay.
